# Source: PubChem BioAssay (NCATS)
# A number with no mark means an inactive call. Calls of active or inactive are those of the source. The call rests on the fitted dose curve; in most records, active means well fitted activation curve with a large enough effect; inconclusive means small, poorly fitted or top-dose-only effect; inactive means flat fitted curve, though single readings scatter.
# Test: Cellular Toxicity (caspase-3) N2a (AID 665);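 further: compound exposure lasted 16 h at 37 °C before readout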
# Conditions: N2a cells, luminescence, normalized: DMSO 0%, 10 µM staurosporine 100%; series mostly up to 92.2 µM; caspase-3 activation: at the top concentration
# Source text: NIH Chemical Genomics Center [NCGC]
# NIH Molecular Libraries Screening Centers Network [MLSCN]
# National Institutes of Environmental Health Sciences [NIEHS]
# National Toxicology Program [NTP]
# We have developed a 1536-well cell-based assay for quantitative high throughput screening (qHTS) against a number of cell lines to determine in vitro caspase 3/7 activity of small molecules. This particular assay uses the N2a cell line which is derived from mouse neuroblastoma.
# NCGC Assay Protocol Summary:
# The Caspase-Glo 3/7 assay (Promega) is a homogeneous method to measure caspase-3 and caspase-7 activities in cultured cells. The quantitation of caspase 3/7 activity is based on the cleavage of a peptide-aminoluciferin substrate. After caspase cleaves the substrate the free aminoluciferin is liberated and serves as the substrate of luciferase, which generates the light. The luminescent signal is proportional to the amount of caspase 3/7 activity present.
# Using the Caspase-Glo 3/7 assay, the amount of caspase 3/7 activity was measured in the N2a cells with complete culture medium following compound treatment for 16 hours. The assay was performed in opaque white 1536-well plates. In the screen, staurosporine and doxorubicin were used as positive controls. Library compounds were measured for their ability to cause the activation of caspase 3/7 in the cell line, as reflected by an increase in luminescence signal, in a concentration-dependent manner. Data were normalized to the controls for basal activity (DMSO only) and 100% stimulation (10 uM staurosporine). AC50 values were determined from concentration-response data modeled with the standard Hill equation.
# qHTS protocol for caspase 3/7 assay in mouse N2a cell line
# [Step] [Parameter] [Value] [Description]
# 1. Reagent; 5 uL; 1500 mouse N2a cells/well
# 2. Time; 5 hr; 37 °C incubation
# 4. Controls; 23 nL; doxorubicin 7 pM to 100 uM & staurosporine 1.4 pM to 20 uM
# 5. Time; 16 hr; 37 °C incubation
# 6. Reagent; 5 uL; Caspase-Glo 3/7 reagent
# 7. Time; 1 hr; Room Temperature
# 8. Detection; Luminescence; Viewlux plate reader
# Keywords: caspase 3/7, apoptosis, mouse N2a cell line, luminescence, NTPHTS, NTPHTS_NCGC, NIEHS, EPA, DSSTox, MLSMR, MLSCN, NIH Roadmap, qHTS, NCGC
Compound,caspase-3 activation [%],outcome
NC(N)=NC(N)=NCCc1ccccc1,3.03,
O=C(N[C@H](CO)[C@H](O)c1ccc([N+](=O)[O-])cc1)C(Cl)Cl,-1.12,
Cc1nnc(NS(=O)(=O)c2ccc(N)cc2)s1,-2.6,
Cc1ccnc2c1NC(=O)c1cccnc1N2C1CC1,-2.19,
C[C@]12C=CC(=O)C=C1CC[C@@H]1[C@@H]2C(=O)C[C@@]2(C)[C@H]1CC[C@]2(O)C(=O)CO,-4.93,
Cc1noc(NS(=O)(=O)c2ccc(N)cc2)c1C,-4.19,
O=C(O)c1cc(=O)[nH]c(=O)[nH]1,0.336,
CC1=NN(c2ccccc2)C(=O)C1,-2.31,
CC(=O)Oc1ccccc1C(=O)Nc1ncc([N+](=O)[O-])s1,-18.9,
N=C(N)c1ccc(OCCCCCOc2ccc(C(=N)N)cc2)cc1,3.92,
Cc1ncc([N+](=O)[O-])n1CCO,-1.53,
CC(=O)[C@H]1CC[C@H]2[C@@H]3CCC4=CC(=O)CC[C@]4(C)[C@H]3CC[C@]12C,,inactive
NNC(=O)c1ccncc1,-1.22,
CCc1cc(C(N)=S)ccn1,-5.03,
COc1ccc2cc3[n+](cc2c1OC)CCc1cc2c(cc1-3)OCO2,0.483,
CC[C@H](C)C(=O)O[C@H]1C[C@@H](C)C=C2C=C[C@H](C)[C@H](CC[C@@H]3C[C@@H](O)CC(=O)O3)[C@H]21,-1.75,
Cc1cc(NS(=O)(=O)c2ccc(N)cc2)no1,-2.34,
